KDM4E inh = JMJD2E (human) inhibition; B2RXH2; JMJD2E catalytic domain, FDH-coupled NADH fluorescence (FDH is formaldehyde dehydrogenase); Potency, µM (highest dose often 57.1 µM), inactives show top-dose activity change, negative = inhibition, hits mostly inhibitors; 230,000 tested, 1.6% active; AID 2147;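 note: potency is the fitted concentration of half-maximal effect; 0% = wells with enzyme and -100% = buffer wells without enzyme; nearly all actives have a fitted effect of over 50% in size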
Target sequence (B2RXH2 1-337 limits assumed): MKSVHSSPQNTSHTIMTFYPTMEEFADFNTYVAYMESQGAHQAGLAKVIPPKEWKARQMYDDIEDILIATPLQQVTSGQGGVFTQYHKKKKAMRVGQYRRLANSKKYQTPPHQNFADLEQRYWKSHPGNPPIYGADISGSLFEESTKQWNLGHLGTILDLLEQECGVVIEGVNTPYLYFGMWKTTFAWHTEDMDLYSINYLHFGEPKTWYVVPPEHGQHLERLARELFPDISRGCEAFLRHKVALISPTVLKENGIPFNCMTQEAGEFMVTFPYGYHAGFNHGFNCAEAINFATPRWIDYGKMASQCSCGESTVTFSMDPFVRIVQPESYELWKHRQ
HTT ATP protect = cytoprotection in Huntington HTT-Q103 PC12 cell model; PC12 HTT-Q103 induced, cytoprotection, ATP luminescence, 40 h; Potency, µM (series often up to 56.4 µM), inactives show cytoprotection (ATP increase), actives largely listed as activators; 230,000 tested, 0.14% active; active = well fitted curve in the direction sought with a large enough effect; inconclusive = small, poorly fitted or top-dose-only effect, or another doubt; inactive = no such curve, though single readings can be large; an effect the other way counts as inactive or inconclusive; note: potency is the fitted concentration of half-maximal effect; % of control where 0% means no effect; nearly all actives have a fitted effect of over 45% in size
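Readout: ATPlite luminescence (ATP level). Model: stable PC12, inducible Htt exon1 Q103-GFP. Inducer: tebufenozide, 100 nM final. Compounds: dose series. No G418 in medium.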
ALDH1A1 inh = inhibitors of human aldehyde dehydrogenase 1A1 | Potency, µM (series often up to 75.3 µM), for the others: at the top dose activity, negative = inhibition, actives largely listed as inhibitors | P00352 | Purified ALDH1A1, NADH fluorescence, propionaldehyde substrate | 220,000 tested, 7.3% active;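 note: potency is the fitted concentration of half-maximal effect; plate controls were no enzyme wells and a reference inhibitor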
HTT aggregate = reduces HttQ103-GFP aggregates in PC12 cells. PC12 HttQ103-GFP aggregates, Acumen cytometry, 40 h. Potency, µM (doses to about 46.1 µM), for inactives: at the top dose activity change, negative = inhibition, usual class: inhibitors. 220,000 tested, 1.1% active. AID 1688; active = well fitted curve in the direction sought with a large enough effect; inconclusive = small, poorly fitted or top-dose-only effect, or another doubt; inactive = no such curve, though single readings can be large; an effect the other way counts as inactive or inconclusive; note: potency is the fitted concentration of half-maximal effect; % is set by controls: 0 for no effect and ±100 for the full control effect; nearly all actives have a fitted effect of over 60% in size
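Steps: seed 1500 PC12 HTTQ103-GFP cells/well; add tebufenozide, 100 nM final; add compound titration; add ATPLite reagent; quantify GFP aggregates by laser scanning cytometry.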
CBFb RUNX1 block = blocks binding between human CBF-beta and RUNX1; Q01196+Q13951; AlphaScreen CBFb-His/RUNX1-biotin binding, biochemical; Potency, µM (doses to about 59.8 µM), inactives show at the highest dose activity, negative = inhibition, actives largely listed as inhibitors; 230,000 tested, under 10 active; active = well fitted curve in the direction sought with a large enough effect; inconclusive = small, poorly fitted or top-dose-only effect, or another doubt; inactive = no such curve, though single readings can be large; an effect the other way counts as inactive or inconclusive; note: % of control where 0% means no effect
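Proteins preincubated together for 20 min at RT before compound addition; 15 min later, nickel and streptavidin beads were added and left 90 min prior to AlphaScreen measurement.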
HPGD inh = blocks human HPGD enzyme activity. P15428. purified HPGD, NADH fluorescence kinetic, PGE2 substrate. Potency, µM, for inactives: at the highest dose activity change, negative = inhibition, usual class: inhibitors. 150,000 tested, 4.3% active; note: potency is the fitted concentration of half-maximal effect; % is set by controls: 0 for no effect and ±100 for the full control effect
Target sequence (P15428 whole entry, looked up): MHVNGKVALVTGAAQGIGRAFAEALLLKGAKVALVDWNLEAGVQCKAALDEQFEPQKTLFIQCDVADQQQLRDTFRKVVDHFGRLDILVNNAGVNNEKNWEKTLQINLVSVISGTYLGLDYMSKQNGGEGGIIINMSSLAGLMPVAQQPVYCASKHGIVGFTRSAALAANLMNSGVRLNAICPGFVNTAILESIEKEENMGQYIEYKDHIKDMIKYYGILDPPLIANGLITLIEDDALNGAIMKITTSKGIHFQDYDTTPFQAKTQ
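NADH formation kinetics: reaction with 30 uM PGE2 and 1 mM NAD+ (final), 20 nM enzyme, Tris-HCl pH 8 with Tween 20, after 15 min compound preincubation at room temperature. Fluorescence change, last versus first of five reads.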
An asterisk follows results filed as active; ? = inconclusive; · = not tested or not shown; ! = repeats disagree; [ ] = remark or other dose. Shown are actives, neighbours in structure and some others; about 9.8% of the full set was active somewhere. Unless noted, calls come from the whole dose curve; as a rule, active = well fitted inhibition curve with a large enough effect (not every such curve was filed as active); inconclusive = small, poorly fitted or top-dose-only effect, or another doubt; inactive = no such curve, though single readings can be large or run the other way.

SMILES	KDM4E inh	HTT ATP protect	ALDH1A1 inh	HTT aggregate	CBFb RUNX1 block	HPGD inh
CC(Nc1nc(N2CCNCC2)nc2ccccc12)c1ccccc1 (stereo not drawn)	?	10%	?	-15%	3%	·
Nc1no[n+]([O-])c1-c1ccccc1	-4%	7%	8%	3%	-10%	·
C[C@@H](C(=O)O)[C@H]1C[C@]1(C)[C@H](NC(=O)OCc1ccccc1)c1ccccc1	3%	14%	7.1µM*	9%	-3%[2.36 µM]	-6%
S=c1[nH]nc(COc2ccc3c(c2)OCO3)n1-c1ccccc1	?	-8%	14µM*	-19%	-2%	25µM*
O=[N+]([O-])c1cc(-c2ncccn2)c([N+](=O)[O-])s1	0%	·	2.2µM*	?	-17%	28µM*
COc1ccc(-c2ccc(=O)n(CC(=O)N3CCN(c4ccccc4OC)CC3)n2)cc1	·	5%	·	·	·	·
O=C1CC(c2ccc(O)c(O)c2)Oc2c1ccc(O)c2O (stereo not drawn)	6.3µM*	-36%[10 µM]	·	-12%[9.22 µM]	·	·
Cc1ccc(C(=O)NC(O)C(Cl)Cl)cc1 (stereo not drawn)	2%	·	7%	16%	5%	25µM*
COc1cc(/C=C2\C(=O)N(c3ccccc3)N=C2C)ccc1Oc1ccc([N+](=O)[O-])cc1[N+](=O)[O-]	?	34%[10 µM]	?	11%	?	13µM*
CC(C)Oc1ccc(/C(O)=C2/C(=O)C(=O)N(CCCN3CCOCC3)C2c2ccncc2)cc1 (stereo not drawn)	·	-13%	·	·	·	·
CC(=O)OCC(NC(=O)C(Cc1ccccc1)NC(=O)OC(C)(C)C)C1OC(n2cc(F)c(=O)[nH]c2=O)C(OC(C)=O)C1OC(C)=O (stereo not drawn)	·	·	·	·	-7%	·
COc1ccc(NC(=O)C2CC2)cc1-n1cnnn1	-13%	-17%[10 µM]	-6%	-11%[9.22 µM]	0%	14µM*
CCOC(=O)c1nc2sc3c(c2c(=O)n1C(C)C(=O)OCC)CCCC3 (stereo not drawn)	?	8%	?	15%	7%	·
Cc1ccc(SCc2cc(=O)n(C)[nH]2)cc1	?	-30%	?	23%	-14%	·
CCC1CCCCN1C(=O)CSc1nnc(-c2ccc3c(c2)OCCO3)o1 (stereo not drawn)	9%	-53%	?	1%	3%	?
Cc1nc(NCC2CCCO2)c2nnn(Cc3ccccc3)c2n1 (stereo not drawn)	2%	-18%	22µM*	-18%	4%	-27%
O=C(NCc1ccc2c(c1)OCO2)c1ccc(N2CCCC2=O)cc1	-4%	-6%	5%	-3%	0%	-7%
CCOc1cc(/C=N/n2cnnc2)ccc1OC(=O)c1cccc([N+](=O)[O-])c1	-1%	4%	6%	-7%	6%	-5%
Oc1ccc(C=Nc2ccc3ncccc3c2)c(O)c1	4.5µM*	-79%	28µM*	?	-23%	?
CCc1oc2ccccc2c1C(=O)CCN1CCCCC1	-9%	-1%[10 µM]	0.11µM*	-7%	7%	28µM*
CCc1ccc(NC(=O)c2ccc(OC)c([N+](=O)[O-])c2)cc1	5%	-6%[10 µM]	11µM*	11%	-2%	-19%
O=C(NCCN1C(=O)C2C3C=CC(C3)C2C1=O)Nc1ccccc1 (stereo not drawn)	-1%	-28%	13µM*	0%	0%	-13%
O=C1C2CC=C(Cl)CC2C(=O)N1CC1OCCc2ccccc21 (stereo not drawn)	5%	14%	?	30%	2%	-20%
Fc1cccc(NC(=S)Nc2cccnc2)c1	?	-31%	-9%	-3%	17%	·
CC(=O)NCCc1ccc(O)c(O)c1	18µM*	-5%[1.9 µM]	28µM*	·	-8%	?
SMILES	KDM4E inh	HTT ATP protect	ALDH1A1 inh	HTT aggregate	CBFb RUNX1 block	HPGD inh
Cn1c(=O)c2c(nc(N3CCCCC3)n2CCSc2nc3ccccc3s2)n(C)c1=O	7%	-8%	28µM*	22%	-1%	-11%
COC(=O)c1c(-c2cccc3ccccc23)csc1NC(=O)Cc1ccc(OC)c(OC)c1	?	3%[10 µM]	11%	13µM*	-12%	-13%
CC(=O)N1CCC(=NNc2ncc(C(F)(F)F)cc2Cl)CC1	-2%	-6%	16µM*	14%	-18%	·
C/C(=N/NC(=S)Nc1cccc(C)c1)c1cccc([N+](=O)[O-])c1	-3%	·	8.9µM*	·	1%	·
CC1(C)CC2CC(C)(CN2C(=O)COc2cccc3ccccc23)C1 (stereo not drawn)	-14%	4%	4%	6%	5%	32µM*
O=C(NC(=S)Nc1ccc(Cc2ccncc2)cc1)c1ccccc1	3%	-17%[10 µM]	18µM*	13%	6%	?
c1ccc(Sc2ncnc3c2oc2ccccc23)cc1	-7%	-13%	?	-24%	11%	32µM*
Cc1cc2ccccc2n1CCNC(=O)c1ccc(S(=O)(=O)N2CCOCC2)cc1	-5%	-10%	10µM*	?	?	-3%
CCOC(=O)c1sc(NC(=O)c2cc(-c3ccccc3C)nc3ccccc23)c(C#N)c1C	?	34%	8.9µM*	5.6µM*	-1%	16µM*
COCCOC(=O)c1c(NC(=O)CNCc2ccco2)sc(C(N)=O)c1C	-19%	-19%	10µM*	5%	-1%	·
CCN(CC)S(=O)(=O)c1ccc(N2CCCCC2)c(C(=O)Nc2ccccc2N2CCOCC2)c1	-1%	-12%	-6%	-27%	-1%	-14%
CCC(CC)C(=O)Nc1cccc(C(=O)Nc2ccc3c(c2)OCO3)c1	5%	-13%	13µM*	-2%	-1%	-12%
O=C(CSCc1nc2c(nnn2Cc2ccc(F)cc2)c(=O)[nH]1)Nc1c(Cl)cc(Cl)cc1Cl	6%	-35%	2%	-11%	-9%	·
COC(=O)N/N=C(\C)c1ccc2ccccc2c1OC(F)F	4%	0.79µM*	8%	?	-8%	-10%
O=S(=O)(c1ccc2c(c1)OCCO2)N(Cc1ccc(F)cc1)Cc1nnc(-c2cccs2)o1	-2%	-2%[10 µM]	4µM*	11%	4%	4.5µM*
CCOc1cccc(C(=O)NC(=S)Nc2ccccc2)c1	-13%	1%[10 µM]	18µM*	24%	1%	-20%
Cn1c(-c2ccccc2)c(C=O)c2ccccc21	-33%	12%[10 µM]	?	12%[9.22 µM]	10%	·
O=C(CSc1ccc2ccccc2n1)c1ccc2c(c1)OCO2	-7%	-24%	?	-5%	22%	8.9µM*
C[C@H]1CCCC(=O)CCC/C=C/c2c(O)cc(O)cc2C(=O)O1	·	·	·	·	9%	·

Assay outcomes as filed in PubChem BioAssay.
